Reference: PubChem BioAssay AID2284354 (EPA ToxCast)
Inconclusive results are not listed. Active and inactive are the calls of the source. How the source made its calls: active means hit-call score of the fitted dose curve at least 0.9, where 1 is the maximum; inconclusive means response in the unintended direction; inactive means score below 0.9.

These compounds were tested against human Retinoid X Receptor beta (RXRb), RXRB (gene 6257) (UniProt P28702) (assay: ATG_hRXRb_EcoTox2: Attagene TRANS-FACTORIAL EcoTox-2 HepG2 Assay for human Retinoid X Receptor beta (RXRb)).
Procedure: ATG_EcoTox2 is a cell-based, multiplexed assay created by modifying the existing Attagene TRANS-FACTORIAL system to include a panel of nuclear receptors from some or all the following species: human (Homo sapiens), african clawed frog (Xenopus laevis), rainbow trout (Oncorhynchus mykiss), japanese medaka (Oryzias latipes), and zebrafish (Danio rerio). The ECOTOX2-FACTORIAL format uses HepG2, a human liver cell line, with measurements taken at 24 hours after chemical dosing in a 24-well plate. ATG_hRXRb_EcoTox2 is one of 29 assay components calculated in the ATG_EcoTox2 assay. It is designed to make measurements of mRNA induction, a form of inducible reporter, as detected with fluorescence intensity signals by Reverse transcription polymerase chain reaction (RT-PCR) and Capillary electrophoresis technology.The assay endpoint ATG_hRXRb_EcoTox2 was analyzed in the positive analysis fitting direction relative to DMSO as the negative control and baseline of activity. Using a type of inducible reporter, measures of mRNA for gain-of-signal activity can be used to understand the reporter gene at the transcription factor-level as they relate to the gene RXRb. Furthermore, this assay endpoint can be referred to as a primary readout, because this assay has produced multiple assay endpoints where this one serves a reporter gene function. To generalize the intended target to other relatable targets, this assay endpoint is annotated to the nuclear receptor intended target family, where the subfamily is non-steroidal.
Human liver HepG2 cells are transiently transfected with multiple reporter transcription units (MRTUs) in 6-well plates using FuGene 6 reagent (Roche; 3 ml FuGene/1 mg DNA). The MRTU constructs are regulated by a cis-regulating element (promoter). Each RTU expresses a GAL4-UAS that regulates the transcription of a nearby target reporter gene sequence. A major difference between the CIS and TRANS system is that in CIS activities of endogenous TFs are measured, whereas the TRANS assay evaluates changes in activities of exogenous, chimeric NR-Gal4 proteins. […] At the end of 24 hour incubation, total RNA was isolated using TriZol reagent (Invitrogen). The isolated RNA is then reverse-transcribed using oligo(dT) primer and Mo-MLV reverse transcriptase (Invitrogen) with DNAse I (Ambion) treatment for 30 min. The one-tenth of the produced cDNA was amplified by PCR using Taq DNA polymerase (Invitrogen) and two reporter sequence-specific primers. […] The fragments were purified using Qiaquick PCR columns (Qiagen), analyzed on an ABI 3130xL genetic analyzer (Applied Biosystems) with peak positions identified by using a set of X-rhodamine (ROX)-labeled MapMarker1000 molecular weight standards (BioVentures). […]

human Retinoid X Receptor beta (RXRb), RXRB (gene 6257), sequence (P28702 whole entry, looked up): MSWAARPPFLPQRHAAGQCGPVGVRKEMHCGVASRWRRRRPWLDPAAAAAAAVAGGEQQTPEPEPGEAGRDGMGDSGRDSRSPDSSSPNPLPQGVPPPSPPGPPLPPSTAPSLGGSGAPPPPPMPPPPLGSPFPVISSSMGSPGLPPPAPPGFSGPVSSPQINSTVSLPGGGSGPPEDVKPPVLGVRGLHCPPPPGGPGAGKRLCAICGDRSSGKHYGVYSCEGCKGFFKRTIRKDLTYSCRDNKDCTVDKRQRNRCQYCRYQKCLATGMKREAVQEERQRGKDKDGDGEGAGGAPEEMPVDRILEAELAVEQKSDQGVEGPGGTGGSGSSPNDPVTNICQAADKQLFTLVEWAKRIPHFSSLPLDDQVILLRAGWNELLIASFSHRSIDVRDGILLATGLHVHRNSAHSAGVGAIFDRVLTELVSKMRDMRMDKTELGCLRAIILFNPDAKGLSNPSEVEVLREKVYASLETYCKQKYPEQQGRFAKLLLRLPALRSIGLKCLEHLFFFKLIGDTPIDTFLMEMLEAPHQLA

| Structure (SMILES) | AC50 | outcome |
| --- | --- | --- |
| O=C(O)C(F)(F)C(F)(F)C(F)(F)C(F)(F)C(F)(F)C(F)(F)C(F)(F)F | 29 µM (active) | – |
| CCCCOCN(C(=O)CCl)c1c(CC)cccc1CC | 36.6 µM (active) | – |
| O=S(=O)(O)C(F)(F)C(F)(F)C(F)(F)C(F)(F)C(F)(F)C(F)(F)F | – | inactive |
| [Cl][Sn]([c]1ccccc1)([c]1ccccc1)[c]1ccccc1 | 0.041 µM (active) | – |
